Only some compounds are listed: those with a hit (about 14% of all), similar ones and a draw of the others.
USP28 block: inhibitors of human USP28 deubiquitinase | Q96RU2 | purified USP28, Ub-rhodamine cleavage fluorescence, 30 min | inhibition, % at 25 µM | 3% of 47,000 active | AID 1645857
USP17 block: blocks human USP17 ubiquitin-rhodamine cleavage. purified USP17, Ub-rhodamine cleavage fluorescence, 3 h. inhibition, % at 50 µM. 6.5% of 47,000 active. AID 1645855
Target sequence (A8MUK1 whole entry, looked up): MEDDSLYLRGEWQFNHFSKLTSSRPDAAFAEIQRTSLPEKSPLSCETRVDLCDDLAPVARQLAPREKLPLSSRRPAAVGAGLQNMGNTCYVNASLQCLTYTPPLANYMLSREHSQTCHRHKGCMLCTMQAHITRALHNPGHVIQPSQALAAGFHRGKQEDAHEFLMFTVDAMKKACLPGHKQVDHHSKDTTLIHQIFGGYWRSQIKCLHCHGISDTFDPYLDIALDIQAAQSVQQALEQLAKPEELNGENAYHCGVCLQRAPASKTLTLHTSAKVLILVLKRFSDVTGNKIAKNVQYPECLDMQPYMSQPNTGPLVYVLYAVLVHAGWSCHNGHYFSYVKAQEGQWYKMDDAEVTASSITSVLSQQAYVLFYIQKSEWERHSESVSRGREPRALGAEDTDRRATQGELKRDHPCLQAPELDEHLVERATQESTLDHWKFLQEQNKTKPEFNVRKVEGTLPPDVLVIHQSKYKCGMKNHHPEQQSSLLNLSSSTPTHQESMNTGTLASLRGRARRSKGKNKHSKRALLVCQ
USP8 inh: inhibitors of human USP8 deubiquitinase; P40818; purified USP8, Ub-rhodamine cleavage fluorescence, 30 min; inhibition, % at 20 µM; 4.2% of 47,000 active
USP30 inh: blocks human USP30 ubiquitin-rhodamine cleavage; 5.3% of 47,000 active; inhibition, % at 25 µM; purified USP30, Ub-rhodamine cleavage fluorescence; Q70CQ3
Starred values were filed as active, the others as inactive; i = inactive; / = not tested or not shown. Cut-off read from the data, not from the text of the source: active = inhibition above about 30%; inactive = the rest.

SMILES	USP28 block	USP17 block	USP8 inh	USP30 inh
Cc1[nH]c(C(=O)NC2CCCCCC2)c(C)c1S(=O)(=O)N1CCCC1	-10	43*	39*	-34
CCOc1ccc2oc(C)c(C(=O)Nc3ccccc3CC)c2c1	-7	4	-3	7
CN1C[C@@H]2C[C@H](NC(=O)Nc3ccc(F)cc3)CN2Cc2ccccc21	0	-2	11	9
CC(Sc1nc2ncc(Cl)cc2[nH]1)C(=O)Nc1ccc2c(c1)OCO2 (stereo not given)	19	25	38*	-13
CCN(C(=O)c1cc2c(=O)n3cc(C)ccc3nc2n1Cc1ccccc1)C1CCCCC1	0	1	4	6
COc1ccc(C2=Nc3ccccc3SC(c3ccc4c(c3)OCO4)C2)c(O)c1 (stereo not given)	-18	-20	-321	-31
Cc1sc2ncnc(OCC(=O)c3ccc(NC(=O)CC(C)C)cc3)c2c1C	-17	-16	30*	-79
Cc1nc2ncccc2c(=O)n1-c1ccc(NC(=O)c2ccc(F)cc2F)cc1	16	16	19	34*
CCC(CC)C(=O)c1c[nH]c(C(=O)NCc2cccs2)c1	0	27	5	38*
Cc1nc(-c2cc(C(=O)NCCN3CCOCC3)c3ccccn23)cn1C	-168	-125	-71	i
O=C(COc1ccc(S(=O)(=O)N2CCOCC2)cc1)N1CCC(Cc2ccccc2)CC1	57*	3	-32	21
Cc1ccc(-c2csc3ncn(Cc4ccco4)c(=O)c23)cc1	32*	30	-1	9
COC(=O)c1cc2c(ccn2C)n1CC(=O)N1CCN(Cc2ccccc2)CC1	-69	-44	32*	-265
COc1cccc(CC(=O)Nc2ccc3nc(C)sc3c2)c1	0	-10	-16	-12
Cc1ccc(NC(=O)Cc2ccc(-c3ccccc3)cc2)c(C)c1	3	6	1	18
Cc1ccc(-c2nc(-c3cccc(C(=O)N4CCOCC4)c3)no2)cc1	5	-2	-1	20
O=C(c1cc2c(s1)-c1ccsc1CC2)N1CCCCCC1	23	38*	12	46*
Cc1ccc(CNC(=O)CN2C(=O)c3ccccc3C2c2c(-c3ccccc3)[nH]c3ccccc23)o1 (stereo not given)	4	37*	23	-15
N#C/C(=C/c1c(Cl)cccc1Cl)c1nnc2n1CCCCC2	/	4	1	/
CCc1ccc(NC(=O)N2CC[C@@H]3Oc4ccccc4S(=O)(=O)N(C)[C@H]3CC2)cc1	0	0	4	4
Cc1ccc2cc(-c3noc(CCC(=O)NC4CCCC4)n3)c(=O)[nH]c2c1	-5	4	75*	22
CN1[C@@H](CCC(=O)NCc2ccc(F)cc2)CNC(=O)[C@@H]2[C@H]1CCN2Cc1ccccn1	-15	-48	-54	-73
O=C(Nc1ccc(-c2cn3ccsc3n2)cc1)c1ccc(Cl)c([N+](=O)[O-])c1	32*	12	97*	82*
COc1ccc(CCNC(=O)CSc2nnc(NC(=O)c3ccccc3OC)s2)cc1OC	12	9	-46	32*
COc1ccccc1NC(=O)Nc1ccc2sc(NC(=O)C3CCCCC3)nc2c1	16	-3	10	31*
SMILES	USP28 block	USP17 block	USP8 inh	USP30 inh
Cc1nc(-c2cccc(NC(=O)c3ccc(C)c(NC(=O)c4ccco4)c3)c2)cs1	22	43*	15	28
O=C(CNC(=O)c1cc2ccccc2[nH]1)Nc1ccc2c(c1)OCCO2	18	51*	5	25
CCOC(=O)C1=C(CN2CCC3(CC2)OCCO3)NC(=O)NC1c1ccc(OC)cc1 (stereo not given)	4	12	-11	29
Cc1c(C2CCCN(C(=O)c3ccn(C)n3)C2)n2c(nc1=O)CCC2 (stereo not given)	5	19	36*	37*
Cn1c(=O)c2ccc(C3CCCCN3C(=O)c3cccnc3)nc2n(C)c1=O (stereo not given)	-2	3	7	-12
COc1ccc(-c2cc3c(=O)n(CC(=O)NCc4ccccc4)ncn3n2)cc1	15	25	-31	43*
CC(C)C(C(=O)NCC1CCCO1)N(Cc1ccccc1Cl)C(=O)Cn1cnc2c1c(=O)n(C)c(=O)n2C (stereo not given)	0	8	11	15
CCN1CCN(C(=O)CCC2CCCN(c3cc(NC4CC4)ncn3)C2)CC1 (stereo not given)	11	0	-70	5
Cc1cc(C(=O)Nc2nc3c(s2)CN(C(=O)/C=C/c2ccco2)CC3)no1	20	35*	-10	-77
Cc1c(O)ccc2c(=O)c(-c3cc4ccccc4o3)coc12	4	3	19	9
Cc1cc(=O)oc2cc(OCC(=O)NC3CCN(Cc4ccccc4)CC3)ccc12	16	1	0	-12
Cc1ccccc1CNC(=O)CCn1cnc2c(-c3ccccc3)noc2c1=O	6	-9	38*	43*
N#Cc1ccccc1-c1ccccc1C(=O)Nc1ccc(Br)cc1	8	0	8	12

Source: PubChem BioAssay (Buhrlage Lab, Dana-Farber Cancer Institute and Novartis Institutes for BioMedical Research (Cambridge, Mass))
